Measured values taken from the supplement of paper PMC3334620.
The full ranking holds about 33,000 sequences; the median of “E-score (-0.5 to 0.5)” is about -0.043, and the highest 2% start at about 0.37. The list comes from a sample in which the highest values are over-represented; it also holds similar and randomly drawn sequences.

Molecular target: T1, Upc2 (UniProt Q12151)
T1 sequence: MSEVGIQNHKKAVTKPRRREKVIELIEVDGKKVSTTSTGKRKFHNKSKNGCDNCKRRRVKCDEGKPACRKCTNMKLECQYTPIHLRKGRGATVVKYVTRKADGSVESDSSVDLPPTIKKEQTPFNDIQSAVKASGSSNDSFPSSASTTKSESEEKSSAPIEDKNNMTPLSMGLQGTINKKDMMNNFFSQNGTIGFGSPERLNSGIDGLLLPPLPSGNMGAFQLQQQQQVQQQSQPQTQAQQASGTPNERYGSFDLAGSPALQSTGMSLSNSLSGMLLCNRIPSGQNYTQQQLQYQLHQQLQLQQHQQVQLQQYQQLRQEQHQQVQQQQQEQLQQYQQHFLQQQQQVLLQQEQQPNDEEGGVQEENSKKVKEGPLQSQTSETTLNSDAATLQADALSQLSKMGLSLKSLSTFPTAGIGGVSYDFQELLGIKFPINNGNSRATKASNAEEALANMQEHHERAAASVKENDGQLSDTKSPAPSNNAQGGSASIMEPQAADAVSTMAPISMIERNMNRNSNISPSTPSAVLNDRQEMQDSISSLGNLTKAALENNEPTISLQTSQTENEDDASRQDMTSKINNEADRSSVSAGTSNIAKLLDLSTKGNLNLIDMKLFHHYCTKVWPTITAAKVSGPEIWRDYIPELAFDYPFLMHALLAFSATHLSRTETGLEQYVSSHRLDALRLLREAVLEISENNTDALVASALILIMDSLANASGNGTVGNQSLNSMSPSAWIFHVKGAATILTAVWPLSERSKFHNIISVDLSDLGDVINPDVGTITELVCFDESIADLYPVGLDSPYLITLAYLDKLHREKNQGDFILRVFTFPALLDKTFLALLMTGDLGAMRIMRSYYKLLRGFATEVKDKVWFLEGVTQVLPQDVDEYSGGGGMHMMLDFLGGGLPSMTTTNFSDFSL
Experiment: PBM E-score (8-mer binding enrichment) (E-score (-0.5 to 0.5)); higher = stronger / more preferred TF binding
Details: protein concentration: 200 nM; construct: GST-full length
Description: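 Universal 'all 10-mer' protein binding microarrays (Agilent AMADID 015681) probed with GST-tagged S. cerevisiae TFs (full-length or DBD) made by in vitro transcription/translation (PURExpress), about 100-200 nM. Bound TF was detected with fluorescent anti-GST. Each ungapped 8-mer (which stands for itself and its reverse complement) is scored by the PBM enrichment score (E-score), a modified Wilcoxon-Mann-Whitney statistic from -0.5 to +0.5, computed with the Universal PBM Analysis Suite. Scale: above 0.35 generally sequence-specific binding.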

Sequence	PBM E-score
GGTCGTAA	0.421
CGTTTGCC	0.323
CCACTGTA	0.0804
GATCGTGC	0.0519
ACTCGGAT	0.252
AGCGAGTA	0.269
ACAATATC	0.125
GGTGTCAA	-0.169
ATATCGTA	0.427
GACCCGAA	-0.0162
AATCTGAC	-0.119
ACGAACGA	0.435
ACGTACCC	0.203
GGTCCCCA	-0.24
ACTCGTTG	0.198
CTATATAC	0.358
ACGAGCCA	0.408
GAATACTA	0.104
CAGTTTCA	-0.223
CCATCGTC	-0.0745
ATAACCTC	-0.0875
ACTCGTCA	-0.0246

Sequence	PBM E-score
AACGAGCT	0.438
CCCGTAAG	0.208
TATCCATA	0.2
ACATTCGT	0.375
CCGACACC	0.0358
GTCGCTAA	0.271
AATCGTAG	0.241
GGGTGCAC	-0.128
CACTCGAA	0.0152
CATCGTGA	0.0225
GGTACGGA	0.355
TCAACGAA	0.249
CTATGGAA	-0.161
AGCCTTGC	-0.0435
GTGTACTA	0.127
CACAAGGC	-0.308
GAACCGTA	0.269
GAAAGCCA	-0.231
GGTCTGAA	0.0866
GAAGAAAC	0.0334
CGGGTATC	0.135
CAGGTCGC	0.0637

Sequence	PBM E-score
AGTACGAT	0.345
CATACGAA	0.466
ACGTATAG	0.433
GTGGACAC	-0.158
AGAACAAA	0.103
ATATAGCA	-0.0248
AAGAATCT	-0.148
CCTTTAAG	-0.158
GGTACCGA	0.0871
GAACTGCA	-0.0845
ACCGAACT	0.0158
CCGAAGGA	-0.0603
TCGTAACA	0.404
GATACGTA	0.254
CCTTCGTC	0.00619
CGTTACGC	0.282
CGTAAACA	0.39
ACTGAGAT	-0.184
CGGTACGA	0.474
CGCTACGC	0.136
CGTACCTC	0.361
CCTAGGAG	-0.273

Sequence	PBM E-score
CGATCGTA	0.437
AACGAAAG	0.383
GATCACAA	-0.0358
CATAAACC	-0.075
GCCCTTTA	-0.0758
CAATAAGG	-0.351
GCTCTCAC	-0.32
CGACGACG	0.0684
ATCTGTTC	0.0527
AGACGGCG	-0.0186
ACTACGAT	0.16
GCCACATA	-0.153
CAAAACGA	0.31
GGTTTAGA	-0.055
AAATACTC	-0.0601
GATGGGAC	-0.0558
CAATAGAA	-0.241
CAGCACGG	-0.256
ACTCGTTC	0.46
ACGTATAT	0.404
CGTTAACG	0.422
